Experimental data taken from PubChem BioAssay AID1942 (Johns Hopkins Ion Channel Center, 2009).
Hit rate of the full screen: of about 2,400 compounds, about 580 (24%) were called active.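 The calls were made as follows: active = activity change at or above the mean plus 3 SD of buffer wells without dofetilide, per plate; inactive = the rest.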 Not all results are given here.

These compounds were tested against Potassium voltage-gated channel subfamily KQT member 2 (Rattus norvegicus) (UniProt O88943) (assay: rat KCNQ2 channel activation by compounds alone, confirmation, counter-screen for hERG block protector project, cell-based, CHO, FluxOR thallium flux (AID 1942;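 also: normalized value minus buffer-control mean plus three SD of buffer wells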)). Details: CHO-KCNQ2 cells, FluxOR thallium flux fluorescence; at 10 µM; active compounds read high.
Chain of Potassium voltage-gated channel subfamily KQT member 2 (Rattus norvegicus) (O88943 whole entry, looked up): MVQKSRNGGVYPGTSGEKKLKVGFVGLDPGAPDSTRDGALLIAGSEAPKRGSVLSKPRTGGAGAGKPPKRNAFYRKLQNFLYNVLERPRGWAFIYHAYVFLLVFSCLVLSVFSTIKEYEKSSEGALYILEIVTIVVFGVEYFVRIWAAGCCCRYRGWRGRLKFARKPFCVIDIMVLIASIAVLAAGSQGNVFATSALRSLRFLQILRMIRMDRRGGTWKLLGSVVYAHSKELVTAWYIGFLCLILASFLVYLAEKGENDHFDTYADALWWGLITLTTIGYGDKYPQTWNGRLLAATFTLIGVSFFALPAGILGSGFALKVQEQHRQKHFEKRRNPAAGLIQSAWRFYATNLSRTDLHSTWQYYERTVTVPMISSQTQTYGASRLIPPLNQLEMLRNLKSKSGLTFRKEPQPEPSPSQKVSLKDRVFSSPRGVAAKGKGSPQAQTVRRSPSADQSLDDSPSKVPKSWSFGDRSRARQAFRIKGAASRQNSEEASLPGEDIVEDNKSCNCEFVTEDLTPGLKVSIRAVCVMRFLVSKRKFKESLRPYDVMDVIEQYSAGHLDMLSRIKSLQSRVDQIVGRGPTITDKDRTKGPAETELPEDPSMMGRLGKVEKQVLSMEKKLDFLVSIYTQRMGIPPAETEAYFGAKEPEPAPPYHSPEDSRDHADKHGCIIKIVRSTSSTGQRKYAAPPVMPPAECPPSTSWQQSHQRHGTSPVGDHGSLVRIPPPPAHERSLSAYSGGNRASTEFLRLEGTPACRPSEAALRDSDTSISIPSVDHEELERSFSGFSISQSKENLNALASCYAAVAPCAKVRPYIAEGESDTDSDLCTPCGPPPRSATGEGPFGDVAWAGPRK
In the case of `Nn1c(SCC(=O)Nc2ccc(F)cc2)nnc1C1CCCCC1`, the activity change, less the hit threshold is reported as -23.5% (inactive). `Fc1ccc(NC(=S)Nc2nccs2)cc1` was tested, and the activity change, less the hit threshold was 1.8% (active). With `CCOC(=O)c1c(NS(=O)(=O)Cc2ccccc2)sc2c1CCCC2` the activity change, less the hit threshold was 32.5% (active). In the case of `CCOC(=O)N1CCC(N2C(=O)c3ccccc3C2Nc2cccnc2)CC1` (stereo not given), the activity change, less the hit threshold is reported as -1.9% (inactive). For `CC(NC(=O)CCNC(=O)c1ccco1)c1ccc(F)cc1` (stereo not given), the activity change, less the hit threshold was -12.9% (inactive). In the case of `O=C(NC(=S)Nc1ccccn1)c1cc(-c2ccccc2)nc2ccccc12`, the activity change, less the hit threshold is reported as -12% (inactive). With `COc1ccc(C(=O)NC(=S)N2CCC(C)CC2)cc1Br` the activity change, less the hit threshold was 51% (active). `CCOC(=O)c1c(-c2ccccc2)csc1NC(=S)NC` was tested, and the activity change, less the hit threshold was 19% (active). In the case of `O=C(NC(=S)Nc1cccc(Cl)c1)c1cncc(Br)c1`, the activity change, less the hit threshold is reported as -16.1% (inactive). In the case of `CCOC(=O)c1sc(NC(=S)NC(=O)c2ccccc2)nc1C`, the activity change, less the hit threshold is reported as -3.4% (inactive). For `Cc1cccc(C(=O)NC(=S)NNC(=O)c2ccc(Cl)cc2)c1`, the activity change, less the hit threshold was -29% (inactive). In the case of `Cc1ccc(S(=O)(=O)NC(=S)NC2CCCCC2)cc1`, the activity change, less the hit threshold is reported as -11.5% (inactive). For `COc1ccc(NS(=O)(=O)c2ccc3ccccc3c2)c2ncccc12`, the activity change, less the hit threshold was -12.6% (inactive). In the case of `CCOC(=O)N1CCN(C(=O)c2ccc(CN(c3ccc(C)c(C)c3)S(C)(=O)=O)cc2)CC1`, the activity change, less the hit threshold is reported as -15.6% (inactive). In the case of `CCSc1nc2c(c(=O)[nH]1)C(c1ccc(C)cc1)C1=C(CCCC1=O)N2` (stereo not given), the activity change, less the hit threshold is reported as -8.9% (inactive). With `C=CCNC(=O)CC(=O)N/N=C/c1cccs1` the activity change, less the hit threshold was -10.2% (inactive). In the case of `COc1ccc(-n2ncc3c2CC(C)(C)CC3NC(=O)c2cn[nH]c2)cc1` (stereo not given), the activity change, less the hit threshold is reported as -22.9% (inactive). For `O=C(c1ccc(CS(=O)c2cccc(Cl)c2)o1)N1CCCCCC1` (stereo not given), the activity change, less the hit threshold was -25.8% (inactive). In the case of `Cc1cc(=O)[nH]c(=S)n1-c1ccccc1`, the activity change, less the hit threshold is reported as -31% (inactive). In the case of `CCCCN1C(=O)/C(=C2/Sc3ccc(Cl)cc3N2CC)SC1=S`, the activity change, less the hit threshold is reported as -27.6% (inactive). For `COc1ccc(-n2cnc3ccccc3c2=O)c([N+](=O)[O-])c1`, the activity change, less the hit threshold was -12.6% (inactive). `CCC(C)c1ccccc1NC(=O)C(C)NCCN(C)C` (stereo not given) was tested, and the activity change, less the hit threshold was -17.2% (inactive). For `Cc1ccnc(SCCn2c(N3CC(C)OC(C)C3)nc3c2c(=O)n(C)c(=O)n3C)n1` (stereo not given), the activity change, less the hit threshold was -16.5% (inactive). `O=C(NCCCN1CCOCC1)c1ccc(CS(=O)(=O)Cc2ccccc2Cl)o1` was tested, and the activity change, less the hit threshold was -26.5% (inactive). For `COc1ccc(N2CCN(C(=S)NC(=O)c3cccs3)CC2)c([N+](=O)[O-])c1`, the activity change, less the hit threshold was -6.4% (inactive). For `CC(C)c1nc2sc3c(=S)nc[nH]c3c2c2c1CCC2`, the activity change, less the hit threshold was 14.2% (active). For `CCN(CC)c1ccc(NC(=S)NC(=O)c2ccco2)cc1`, the activity change, less the hit threshold was 35.9% (active). With `CCOC(=O)N1CCN(C(=O)CN(c2ccc(OCC)cc2)S(C)(=O)=O)CC1` the activity change, less the hit threshold was -17.4% (inactive). In the case of `O=C(CSc1nc2ccccc2o1)NCc1n[nH]c(=O)c2ccccc12`, the activity change, less the hit threshold is reported as -12.3% (inactive). `CCOC(=O)CSc1nnc(NC(=O)c2ccc3c(c2)OCO3)s1` was tested, and the activity change, less the hit threshold was -23.9% (inactive). For `Cc1ccc(O)c(Sc2cc(C)ccc2O)c1`, the activity change, less the hit threshold was 2% (active). `NC(=O)c1nn2c(C(F)(F)F)cc(-c3ccccc3)nc2c1Br` was tested, and the activity change, less the hit threshold was -18.2% (inactive). `CCOC(=O)/C=C/c1ccc2c(c1)S(=O)(=O)N(c1cccc(OC)c1)[C@H]2CC(=O)OCC` was tested, and the activity change, less the hit threshold was -13.3% (inactive). For `Cc1nn(C(=O)CNC(=O)c2ccccc2)c(C)c1C`, the activity change, less the hit threshold was 17.2% (active). For `Cc1csc(NC(=O)C2C3C=CC(C3)C2C(=O)O)n1` (stereo not given), the activity change, less the hit threshold was -13.2% (inactive). In the case of `C=CCn1c(=S)[nH]c2scc(-c3ccc(C)o3)c2c1=O`, the activity change, less the hit threshold is reported as 80.3% (active). `CN(C)C(=O)c1cc(C(=O)c2ccc(Cl)cc2Cl)c[nH]1` was tested, and the activity change, less the hit threshold was -14.9% (inactive). In the case of `Cc1nc(NCCc2ccc(S(N)(=O)=O)cc2)c2c(C)c(C)sc2n1`, the activity change, less the hit threshold is reported as 0.6% (active). For `COc1ccc(NC(=O)C2CCN(S(=O)(=O)c3cn(C)nc3C)CC2)cc1`, the activity change, less the hit threshold was -13.2% (inactive). `Cc1cc(C)c(Cn2c3ccccc3c3cnn(CC(=O)NCc4ccccn4)c(=O)c32)c(C)c1` was tested, and the activity change, less the hit threshold was -12.3% (inactive). For `O=C(Nc1cccnc1)c1ccc(COc2cc(Cl)ccc2Cl)o1`, the activity change, less the hit threshold was -20% (inactive). For `COc1nnc(-c2ccc(C)c(S(=O)(=O)NC(C)(C)CO)c2)c2ccccc12`, the activity change, less the hit threshold was -9.1% (inactive). With `CCc1nc2sc3c(c2c(=S)[nH]1)CC(C)(C)OC3` the activity change, less the hit threshold was -13.3% (inactive). For `CCC1Nc2ncnc(N3CCOCC3)c2N(Cc2ccc(C)cc2)C1=O` (stereo not given), the activity change, less the hit threshold was -18.9% (inactive). For `C/C(=N\NC(N)=S)c1ccncc1`, the activity change, less the hit threshold was -10.4% (inactive). With `COC(=O)c1ccc(C2C(C#N)=C(N)Oc3cc(O)ccc32)cc1` (stereo not given) the activity change, less the hit threshold was -8.7% (inactive). With `CC(C)(C)NC(=O)C(=O)NNC(=O)c1ccc(C(C)(C)C)cc1` the activity change, less the hit threshold was 27.1% (active). With `Cc1ccc(N=Cc2cc(Cl)cc(Cl)c2O)nc1` the activity change, less the hit threshold was 22.5% (active). With `COc1ccccc1NC(=O)Cc1nnc(SCC(=O)Nc2nccs2)n1C` the activity change, less the hit threshold was -13.3% (inactive). For `CCc1nnc(NC(=O)c2cccc(C(=O)Nc3nnc(CC)s3)n2)s1`, the activity change, less the hit threshold was -22.2% (inactive). With `C/C(=N\NC(=O)c1cc2ccccc2cc1O)c1cc2ccccc2o1` the activity change, less the hit threshold was 82% (active). For `O=C(O)Cn1cc(CN2CCOCC2)c2ccccc21`, the activity change, less the hit threshold was -20.4% (inactive). In the case of `CCCN(C(=O)c1ccco1)c1nnc(-c2ccncc2)s1`, the activity change, less the hit threshold is reported as -7.4% (inactive). In the case of `COc1ccc(C(=O)NC(=S)N(C)C2CCCCC2)cc1`, the activity change, less the hit threshold is reported as -3.2% (inactive). In the case of `CC(C)Oc1cccc(C(=O)NC(=S)N2CCN(c3ccc(C(F)(F)F)cc3[N+](=O)[O-])CC2)c1`, the activity change, less the hit threshold is reported as -12.3% (inactive). `Cc1ccc(NC2=CC(=O)OC(C)C2)cc1` (stereo not given) was tested, and the activity change, less the hit threshold was -17.3% (inactive). `CCOC(=O)C(C)Sc1nc2c(c(-c3cccs3)c1C#N)CCC2` (stereo not given) was tested, and the activity change, less the hit threshold was -15.1% (inactive). With `O=C(COc1ccc2c3c(c(=O)oc2c1)CCC3)N[C@@H](Cc1ccccc1)C(=O)O` the activity change, less the hit threshold was 8.1% (active). In the case of `CC(C)C1Cc2c(sc3[nH]c(=S)n(Cc4ccccc4)c(=O)c23)CO1` (stereo not given), the activity change, less the hit threshold is reported as 19.3% (active). In the case of `CCCCC(=O)Nc1cccc(C(=O)Nc2ccccc2C(=O)O)c1`, the activity change, less the hit threshold is reported as -4% (inactive). In the case of `O=C(NC1CCCC1)C(c1ccncc1)N(C(=O)Cn1nnc(-c2ccccc2F)n1)c1cccc(F)c1` (stereo not given), the activity change, less the hit threshold is reported as -18% (inactive). For `Cc1cccc(NC(=S)NC(=O)c2ccc(Br)o2)c1`, the activity change, less the hit threshold was 46.1% (active). For `O=C(O)C1C2CCC(O2)C1C(=O)Nc1ccc(F)c(Cl)c1` (stereo not given), the activity change, less the hit threshold was -21% (inactive). In the case of `CC(C)c1ccc(CNc2nc3nc4c(c(=O)n3[nH]2)CCC4)cc1`, the activity change, less the hit threshold is reported as 0.8% (active). In the case of `COc1ccc(CCNC(=O)C(=O)Nc2ccc3c(c2)OCO3)cc1OC`, the activity change, less the hit threshold is reported as -19% (inactive). With `Cc1c(Cl)cccc1NC(=S)N=Nc1c(O)n(CN2CCOCC2)c2ccccc12` the activity change, less the hit threshold was 4.9% (active). With `CCNC(=S)N/N=C1\C(=O)c2cccc3cccc1c23` the activity change, less the hit threshold was -4% (inactive). In the case of `O=C(O)CSCc1c(F)cccc1Cl`, the activity change, less the hit threshold is reported as -31.3% (inactive). For `Cc1noc(C)c1CSc1ncnc2sc3c(c12)CCCCC3`, the activity change, less the hit threshold was 14.8% (active). With `Cc1ccc(NC(=O)CN2C(=O)S/C(=C\c3cccn3-c3cccc(C(=O)O)c3)C2=O)c(C)c1` the activity change, less the hit threshold was -17.1% (inactive). In the case of `Cc1cc(C)n(-c2nc3sc4c(c3c(=O)[nH]2)CCCC4)n1`, the activity change, less the hit threshold is reported as 6.2% (active). For `COC(=O)CSc1nc2c(c(-c3ccc(C)o3)c1C#N)CCCC2`, the activity change, less the hit threshold was 7.4% (active). For `CCOC(=O)N1CCN(C(=O)c2ccc(C)c(S(=O)(=O)Nc3ccccc3)c2)CC1`, the activity change, less the hit threshold was 4% (active). In the case of `C/C(=N\NC(=O)c1cc2ccccc2cc1O)c1ccccn1`, the activity change, less the hit threshold is reported as -9.4% (inactive). With `COc1ccc(S(=O)(=O)Nc2ccc(Cl)cn2)c(C)c1C` the activity change, less the hit threshold was -12.1% (inactive). For `CC(C)C(O)(C#CCN1CCCC1)c1ccccc1` (stereo not given), the activity change, less the hit threshold was -11.8% (inactive). `Cc1ccc(NC(=O)CSc2nnc(-c3cccnc3)n2-c2ccc(C)cc2)cc1` was tested, and the activity change, less the hit threshold was -17.2% (inactive). For `CC(C)NC(=S)NNc1nc2ccccc2s1`, the activity change, less the hit threshold was -19.4% (inactive). `Cc1[nH]n(-c2ccc(F)cc2)c(=O)c1/C=N/c1sc2c(c1C#N)CCCC2` was tested, and the activity change, less the hit threshold was 21.6% (active). `O=C(O)c1c2c(nc3ccccc13)/C(=C/c1cccc([N+](=O)[O-])c1)CCC2` was tested, and the activity change, less the hit threshold was -21% (inactive). With `CC(C)CN1C(=O)/C(=C/c2cccs2)NC1=S` the activity change, less the hit threshold was 83.6% (active). `CCOC(=O)Cc1csc(NC(=S)NC(=O)c2ccccc2C)n1` was tested, and the activity change, less the hit threshold was 3.3% (active). For `O=C(NC(=S)Nc1ccccc1N1CCCC1)c1ccccc1Br`, the activity change, less the hit threshold was -29.8% (inactive). In the case of `CSc1ccccc1-n1nnnc1SCC(=O)Nc1cc(C)ccc1C`, the activity change, less the hit threshold is reported as -20.8% (inactive). `CSc1nc2sc3c(c2c(=S)[nH]1)CC(C)(C)OC3` was tested, and the activity change, less the hit threshold was 73.2% (active). For `Cc1c(N2C(=O)/C(=C\c3ccccc3O)SC2=S)c(=O)n(-c2ccccc2)n1C`, the activity change, less the hit threshold was 68.6% (active). In the case of `CC(=O)c1n[nH]nc1NC(=O)c1ccccc1`, the activity change, less the hit threshold is reported as -9.7% (inactive). In the case of `Oc1ccc2[nH]cnc2c1CN1CCCCC1`, the activity change, less the hit threshold is reported as -16.5% (inactive). For `CCCOC(=O)CN1C(=O)c2ccc(C(=O)OCCC)cc2C1=O`, the activity change, less the hit threshold was -12.2% (inactive). `O=c1[nH]n2c(=O)c3c([nH]c2c1N=Nc1ccccc1)CCC3` was tested, and the activity change, less the hit threshold was -11.6% (inactive). In the case of `O=C(c1ccc(Cl)c(S(=O)(=O)N2CCCC2)c1)N1CCN(c2ccccc2F)CC1`, the activity change, less the hit threshold is reported as -7.1% (inactive). For `Cc1ccc2cc(CN(CCCN(C)C)C(=S)NCc3ccccc3)c(=O)[nH]c2c1C`, the activity change, less the hit threshold was -23.9% (inactive). With `S=c1nc(Cc2ccccc2)[nH]c2ccccc12` the activity change, less the hit threshold was 76.9% (active). With `CC(C)c1ccc(/C=N/n2c(COc3ccccc3)n[nH]c2=S)cc1` the activity change, less the hit threshold was -16.5% (inactive). In the case of `c1ccc(-c2csc(Nc3ccc4c(c3)OCCO4)n2)cc1`, the activity change, less the hit threshold is reported as -20.3% (inactive). For `N#Cc1ccc(-c2nc3ccc(Br)cc3c(=O)n2O)cc1`, the activity change, less the hit threshold was 17.3% (active). In the case of `CCCCc1c(C)[nH]c(C(=O)OCC)c1C`, the activity change, less the hit threshold is reported as -19.3% (inactive). For `O=C(Cc1ccccc1)Nn1c(-c2ccccc2)nc2ccccc2c1=O`, the activity change, less the hit threshold was 29.9% (active). For `O=C(Cn1nnc(-c2cccc(C(F)(F)F)c2)n1)N1CCCCCC1`, the activity change, less the hit threshold was 13.3% (active). `N=c1c2cn[nH]c2nc(SCC(=O)c2ccc(Br)cc2)n1-c1ccc(Br)cc1` was tested, and the activity change, less the hit threshold was -23.7% (inactive).
